According to PMC11062922 (Nature Chemical Biology, 2023):

Each compound was assayed on ABL1. Settings: read-out: apparent Kd; compound concentrations:100 nM and 1000 nM (sheet 'Samples'); n = 1.
Parameters: species or system human, MV4-11 + K-562 + COLO205 + SK-N-BE2 + OVCAR-8
`NCCNS(=O)(=O)c1ccc(-c2ccnc3[nH]ccc23)cc1` [GSK977617A] showed a potency estimated from few doses of 681 nM.
`O=C1NC(=O)C(N2CCc3ccccc32)=C1c1ccccc1Cl` [SB-373598] showed a potency estimated from few doses of 172 nM.
With `Cl.Cl.NCC(C(=O)Nc1cc(Br)c(-c2ccnc3[nH]ccc23)s1)c1ccccc1.NCC(C(=O)Nc1cc(Br)c(-c2ccnc3[nH]ccc23)s1)c1ccccc1` (centres unmarked) [GSK1269851A] the potency estimated from few doses was 1040 nM.
`CC(C)N1CCC(n2cnc(-c3ccc(F)cc3)c2-c2ccnc(N)n2)CC1` [SB-223132] showed a potency estimated from few doses of 1110 nM.
`CNC(=O)c1ccccc1Nc1nc(Nc2ccc(N3CCOCC3)cc2)ncc1Cl.Cl` [GSK1576028A] showed a potency estimated from few doses of 1640 nM.
With `CN1C[C@@H]2Cn3c(c(C4=C(c5cn(C)c6ccccc56)C(=O)NC4=O)c4ccccc43)C[C@H]2C1.Cl` [RO0320234-001] the potency estimated from few doses was 93.7 nM.
In the case of `Cc1ccc2c(-c3ccncc3)c(-c3ccc(F)cc3)nn2c1.Cl` [GW461484A], the potency estimated from few doses is reported as 1220 nM.

Each compound was assayed on ABL2. Settings: read-out: apparent Kd; compound concentrations:100 nM and 1000 nM (sheet 'Samples'); n = 1.
Parameters: species or system human, MV4-11 + K-562 + COLO205 + SK-N-BE2 + OVCAR-8
For `NCCNS(=O)(=O)c1ccc(-c2ccnc3[nH]ccc23)cc1` [GSK977617A], the potency estimated from few doses was 277 nM.
In the case of `O=C1NC(=O)C(N2CCc3ccccc32)=C1c1ccccc1Cl` [SB-373598], the potency estimated from few doses is reported as 329 nM.
Compound `Cl.Cl.NCC(C(=O)Nc1cc(Br)c(-c2ccnc3[nH]ccc23)s1)c1ccccc1.NCC(C(=O)Nc1cc(Br)c(-c2ccnc3[nH]ccc23)s1)c1ccccc1` (centres unmarked) [GSK1269851A] has a potency estimated from few doses of 433 nM.
`CC(C)N1CCC(n2cnc(-c3ccc(F)cc3)c2-c2ccnc(N)n2)CC1` [SB-223132] was tested, and the potency estimated from few doses was 723 nM.
`CN1C[C@@H]2Cn3c(c(C4=C(c5cn(C)c6ccccc56)C(=O)NC4=O)c4ccccc43)C[C@H]2C1.Cl` [RO0320234-001] gave a potency estimated from few doses of 5.56 nM.
Compound `Cc1ccc2c(-c3ccncc3)c(-c3ccc(F)cc3)nn2c1.Cl` [GW461484A] has a potency estimated from few doses of 571 nM.

These compounds were tested on ACVR1B. Settings: read-out: apparent Kd; compound concentrations:100 nM and 1000 nM (sheet 'Samples'); n = 1.
Parameters: species or system human, MV4-11 + K-562 + COLO205 + SK-N-BE2 + OVCAR-8
In the case of `Cc1cccc(-c2nc(Nc3ccncc3)c3sccc3n2)n1` [GW869641X], the potency estimated from few doses is reported as 0.703 nM.
Compound `CNC(=O)c1ccccc1Nc1nc(Nc2ccc(N3CCOCC3)cc2)ncc1Cl.Cl` [GSK1576028A] has a potency estimated from few doses of 243 nM.
Compound `Cl.ON=C1CCc2cc(-c3nc(C4CCNCC4)[nH]c3-c3ccncc3)ccc21` [SB-614067-R] has a potency estimated from few doses of 846 nM.
`Cc1ccc2c(-c3ccncc3)c(-c3ccc(F)cc3)nn2c1.Cl` [GW461484A] was tested, and the potency estimated from few doses was 696 nM.
